ATXN viability: cell viability loss in ATXN counter-screen; Potency, µM (top dose mostly 56.7 µM), most hits filed as cytotoxic; S2 cells (HEK-293 line with an ATXN2-luciferase reporter) viability, CellTiter-Fluor protease fluorescence, 24 h; 0.49% of 400,000 active; also: potency is read from the fitted curve at half-maximal effect; nearly all actives have a fitted effect of over 40% in size
IL1B secr inh: inflammasome signaling inhibition, IL-1 beta readout. activity change, % at 57.5 µM. 4.7% of 360,000 active. THP-1 LPS/ATP IL-1B secretion, AlphaLISA, 16 h; hits give low values. AID 743279; in the data active = activity change below about -50%; inconclusive = mostly about -30% to -49%; also: % is scaled to controls: 0 for no effect and ±100 for the full control effect
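THP-1 cells pretreated 1 hr with compounds (up to 57.5 uM final), then stimulated with LPS (250 ng/mL final) plus ATP (1.25 mM final); secreted IL-1B measured by AlphaLISA after 16 hr, decreased signal indicating inhibition.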
HepG2 viability: counter-screen for TGF-b inhibitors: cytotoxicity in HepG2 cells; Potency, µM (series often up to 46.1 µM), inactives show at the highest dose activity change, negative = cytotoxicity, hits mostly cytotoxic; 0.76% of 410,000 active; HepG2 CAGA-GFP viability, ATP luminescence, 18 h; AID 588856; also: potency is read from the fitted curve at half-maximal effect
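HepG2 CAGA-GFP cells (1000/well, DMEM with 1% FBS) received compound, then TGF-beta at 500 pg/mL final, and were incubated 18 hours at 37 degrees C. Viability was read by CellTiter-Glo luminescence. Media-only wells were set as complete cell-killing and DMSO as no toxicity.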
TGFb inhibitor: TGF-b pathway inhibition. HepG2 CAGA-GFP TGF-b/SMAD3 reporter, GFP fluorescence, 18 h; TGF-beta stimulated, 500 pg/mL final. Potency, µM (highest dose often 46.1 µM), without a hit: top-dose activity, negative = inhibition, hits mostly inhibitors. 1.2% of 410,000 active; also: potency is read from the fitted curve at half-maximal effect; % is scaled to controls: 0 for no effect and ±100 for the full control effect; nearly all actives have a fitted effect of over 65% in size
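Smad-responsive CAGA-GFP expression was quantified in HEPG2 cells exposed to compounds and 500 pg/mL final TGF-beta for 18 h at 37 degrees C; unstimulated wells defined full inhibition.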
ATXN2 expr inh: reduces ATXN2 reporter expression in HEK-293 cells; HEK-293 ATXN2-luciferase reporter, luminescence, 24 h; AID 1745845; Potency, µM (series often up to 57 µM), for the others: at the top dose activity change, negative = inhibition, most hits filed as inhibitors; 0.72% of 360,000 active; also: potency is read from the fitted curve at half-maximal effect; % is scaled to controls: 0 for no effect and ±100 for the full control effect; nearly all actives have a fitted effect of over 55% in size
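ATXN2-luciferase reporter cells (luciferase flanked by upstream and downstream ATXN2 gene portions) were treated 24 h at 37 °C with compounds at up to 57 uM. SteadyGlo luminescence gave expression; GF-AFC fluorescence gave viability.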
* hit, by the source's call; i = inactive; ? = inconclusive; . = not tested or not shown; ! = a repeat was not active; [ ] = dose if it differs, or a comment. Rows were chosen to be rich in hits. Some 5.7% of all compounds tested hit in one or more screens of this group. Unless noted, calls follow the shape of the dose curve; as a rule, active = well fitted curve in the direction sought with a large enough effect; inconclusive = small, poorly fitted or top-dose-only effect, or another doubt; inactive = no such curve, though single readings can be large; an effect the other way counts as inactive or inconclusive.

SMILES	ATXN viability	IL1B secr inh	HepG2 viability	TGFb inhibitor	ATXN2 expr inh
COc1cccc(Nc2nc(C(N)CC(C)C)cs2)n1 (centres undefined)	?	?	-103%	11µM*	-2%
NC(=S)N/N=C/c1cccc(/C=N/NC(N)=S)c1	i	-100*	-8%	4%	17%
CN(CC(=O)Nc1ccc(Cl)c(C(F)(F)F)c1)C(=O)C1(c2ccccc2)CC1	i	-57*	-24%	?	-12%
Cc1ccc(-c2ccc(CN3C(C)C(=O)N(Cc4cn(Cc5ccco5)nn4)CCS3(=O)=O)cc2)c(C)c1 (centres undefined)	?	-61*	-5%	?	?
CC1CCN(S(=O)(=O)c2cc(C(=O)NCCc3ccccc3)n(C)c2)CC1	i	.	-1%	?	-13%
Cc1nc([N+](=O)[O-])cn1-c1ccc([N+](=O)[O-])cc1	i	.	.	.	5%
COc1ccccc1NS(=O)(=O)c1cccc(NC(=O)Nc2ccc(Cl)cc2)c1	?	-69*	13µM*	?	?
C#CCN(Cc1ccc(OC)cc1)S(=O)(=O)C=C	.	.	15%	-22%	.
COc1c(/C=C2\SC(=Nc3ccccc3Cl)NC2=O)cccc1[N+](=O)[O-]	i	-13	-29%	?	.
O=S(=O)(Nc1nc2ccccc2nc1Cl)c1ccc(Br)cc1	i	-2	-46%	13µM*	.
Cc1cc(-c2ccc(C)c(S(=O)(=O)N(C)c3ccc(C)c(C)c3)c2)on1	.	.	-27%	-23%	.
NC(=O)c1nn2c(C(F)(F)F)cc(-c3ccc(Br)cc3)nc2c1Cl	.	.	-2%	38%	.
COc1ccc(C(=O)OCC(=O)c2ccc(CNC(C)=O)s2)cc1	i	5	-13%	9%	35%
O=C(Cn1cc(/C=C\[N+](=O)[O-])c2ccccc21)Nc1ccccc1	.	-96*	11µM*	8.9µM*	?
CN(C)c1ccc(/C=C/c2nc3ccccc3s2)cc1	.	-25	-69%	13µM*!	?
Cc1ccc(Cn2c(C(=O)O)c(CNCc3ccc(OC(C)C)cc3)c3ccc(C)cc32)cc1	.	.	-106%	?	?
CN(C(=O)CSc1nc2ccc(NC(=O)c3ccco3)cc2s1)c1ccccc1	.	.	-29%	-7%	?
O=C(N/N=C/c1c[nH]c2ccccc12)c1cc(-c2ccccc2)n[nH]1	i	-66*	-46%	-6%	-18%[11.3 µM]
O=C(Nc1cccc2ccccc12)c1cnn2c1NC(=C1CC1)C=C2C(F)F	.	.	4%	1%	.
COc1ccc(-c2n(CC(=O)OC3CC(C)CCC3C(C)C)c3ccccc3[n+]2C)cc1 (centres undefined)	?	-201*	11µM*	5µM*	7.5µM*
CCOc1ccccc1N1CCN(C(=O)NCc2ccc(Cl)cc2)CC1	i	-63*	-23%	-4%	-9%
O=C(CSc1nc2ccc([N+](=O)[O-])cc2[nH]1)NC1CCCCCC1	?	-84*	-18%	?	-37%
COc1ccc(-c2csc3ncnc(N4CCN(c5ccccc5OC)CC4)c23)cc1	?	?	-1%	?	32µM*
CCOc1ccc2nc(N(CCN(C)C)C(=O)c3cc4ccccc4cc3OC)sc2c1	?	?	-18%	?	.
O=C1NC(c2ccccc2)=C(c2nc3ccccc3s2)C(c2ccc(F)cc2)N1 (centres undefined)	i	-75*	-37%	?	?
SMILES	ATXN viability	IL1B secr inh	HepG2 viability	TGFb inhibitor	ATXN2 expr inh
CN(C)CCC(=O)N1c2ccccc2Sc2ccc(Cl)cc21	i	-59*	-13%	-15%	-13%
C=CCNC(=O)/C(C#N)=C/c1c(C)nn(-c2ccccc2)c1Cl	i	-68*	-16%	-12%	-2%
Cc1ccc(NC(=O)Nc2ccc3c(c2)nc(C)n3C)cc1	i	-22	-3%	-2%	7%
CCOc1cccc(C2C=C(c3ccc4c(c3)OCO4)NC(c3ccccc3Cl)N2)c1O (centres undefined)	.	.	-27%	?	.
Oc1c(Cl)cc(Cl)cc1CNc1ccc(Br)cn1	i	-85*	-58%	?	19%
COc1ccc(-c2cc(-c3ccccc3)nc3c2COc2ccc(F)cc2-3)cc1	i	.	-14%	8%	-4%
Cc1cccnc1-c1cccc2c1OC(CNC(=O)C1CCCc3c1[nH]c1ccccc31)C2 (centres undefined)	i	.	.	.	.
Cc1cc(C(=O)N/N=C/c2cc(Br)ccc2OC(=O)c2ccccc2)n[nH]1	i	166	-35%	-21%	27µM*
c1ccc(C2(CN3CCNC[C@H]3Cc3cccc4ccccc34)CC2)cc1	?	-68*	-105%	?	?
Cc1cccc(OCC(=O)Nc2ccccc2C(=O)OCc2cc(=O)n3nc(C)sc3n2)c1	.	.	6%	-2%	.
CN1Cc2cc(C(=O)N3CCC(C4CCNCC4)CC3)ccc2NC(CC(=O)O)C1=O (centres undefined)	i	.	.	.	11%
Cc1ccc(CN2CCc3c(OCc4ccc(F)cc4)cccc3C2=O)cc1	i	-62*	-34%	-101%	-33%
Cc1ccc(Cl)cc1N1CCN(C(=O)c2ccc(C)c(-n3c(C)nc4cccnc43)c2)CC1	.	.	-48%	?	.
COc1ccccc1CN1CCC2(CCC(CNC(=O)c3ccccc3N(C)C)O2)CC1 (centres undefined)	i	.	.	.	.
O=[N+]([O-])c1nn(-c2ccc3c(c2)OCCO3)n(O)c1=NCc1ccc(F)cc1	i	-76*	-11%	?	-7%
COc1ccc(-c2ccc(C(=O)N3CCc4c(cnc(C)c4CNS(=O)(=O)N(C)C)C3)o2)cc1	i	.	.	.	.
Cc1ccc(OCCOCCNC(C)C)c(Br)c1	i	-58*	-48%	4%	-6%
CCN1CCCC1CNC(=O)c1ccc(Sc2ccc(F)cc2)c([N+](=O)[O-])c1 (centres undefined)	i	-19	-4%	1%	-12%
CC(C)[C@H](C(=O)Nc1ccc(C(=O)NO)cc1)c1ccccc1	.	.	.	.	76%
CN(C)c1nc(N)c2ncc(=S)[nH]c2n1	i	-65*	-40%	-9%	28%
O=C1C(=O)c2ccc(-c3ccccc3)cc2-c2ccccc21	5.6µM*	-57*	2.5µM*	?	?
CCCCCCC1CC(CSC(=N)N)OC1=O (centres undefined)	?	-83*	-14%	15%	0%

High-throughput results from PubChem BioAssay.
